From publication PMC5540273 (PLoS ONE, 2017)

How the values were obtained:
Details in all cases: concentration: 1 μM, replicates: in singlicate; n = 1
TAOK3 = test system: TAOK3
TBK1 = test system: TBK1
TEC = test system: TEC
TESK1 = test system: TESK1
TGFBR1 = test system: TGFBR1
TGFBR2 = test system: TGFBR2
TIE1 = test system: TIE1
TIE2 = test system: T1, TIE2
T1 construct: gene TEK

TLK1 = test system: TLK1
TLK2 = test system: TLK2
TNIK = test system: TNIK
TNK1 = test system: TNK1
TNK2 = test system: TNK2
TNNI3K = test system: TNNI3K
TRKA = test system: T2, TRKA
T2 construct: gene NTRK1

TRKB = test system: TRKB
TRKC = test system: T3, TRKC
T3 construct: gene NTRK3

TRPM6 = test system: TRPM6
TSSK1B = test system: TSSK1B
TSSK3 = test system: TSSK3
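Further: KINOMEscan kinase panel screen.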

Structure (SMILES) | %Inh (TAOK3) | %Inh (TBK1) | %Inh (TEC) | %Inh (TESK1) | %Inh (TGFBR1) | %Inh (TGFBR2) | %Inh (TIE1) | %Inh (TIE2) | %Inh (TLK1) | %Inh (TLK2) | %Inh (TNIK) | %Inh (TNK1) | %Inh (TNK2) | %Inh (TNNI3K) | %Inh (TRKA) | %Inh (TRKB) | %Inh (TRKC) | %Inh (TRPM6) | %Inh (TSSK1B) | %Inh (TSSK3)
O=C(Nc1ccccc1)Nc1cccc(Oc2ccc3nccn3n2)c1 | 0% | 10% | 0% | 0% | 5% | 9% | 0% | 92.4% | 17% | 0% | 7% | 23% | 0% | 0% | 0% | 0% | 27% | 0% | 0% | 0%
Cn1cncc1-c1ccc2ncnc(Nc3ccc(OCc4ccccc4)cc3)c2c1 [GW320571] | 0% | 0% | 6% | 11% | 5% | 29% | 30% | 0% | 4% | 0% | 0% | 0% | 29% | 23% | 45% | 0% | 0% | 0% | 29% | 16%
O=C(Nc1n[nH]c2nc(-c3nccs3)c(Br)cc12)C1CC1 [SB-742251] | 0% | 0% | 14% | 36% | 15% | 0% | 0% | 8% | 0% | 0% | 0% | 0% | 16% | 4% | 59% | 62% | 66% | 0% | 0% | 15%
Cc1ccc(NC(=O)Nc2cccc(Cl)c2)cc1-c1ccc(C(=O)Nc2ccncc2)cc1 [GSK1398468] | 0% | 5% | 13% | 18% | 30% | 0% | 0% | 0% | 0% | 12% | 0% | 0% | 12% | 64% | 0% | 0% | 6% | 0% | 0% | 8%
O=C(Nc1n[nH]c2cc(-c3cccc(F)c3F)ccc12)C1CC1 [SB-733894] | 16% | 18% | 4% | 8% | 1% | 14% | 0% | 17% | 0% | 5% | 72% | 10% | 2% | 0% | 38% | 11% | 34% | 0% | 0% | 0%
COc1ccc(CNC(=O)NC2CCN(c3ccnc(Nc4cc(OC)c(OC)c(OC)c4)n3)C2)cc1 (stereo not shown) [GSK1379748] | 0% | 15% | 0% | 2% | 0% | 0% | 20% | 0% | 9% | 0% | 0% | 0% | 4% | 10% | 73% | 23% | 40% | 18% | 0% | 10%
Cl.Oc1ccc(-c2nc(-c3ccccc3)[nH]c2-c2ccncc2)cc1 [SB-428218] | 0% | 18% | 0% | 36% | 60% | 7% | 0% | 0% | 0% | 0% | 0% | 0% | 10% | 0% | 0% | 63% | 64% | 0% | 0% | 0%
O=C(O)COc1ncnc2cc(-c3ccc4[nH]ncc4c3)sc12 | 0% | 11% | 0% | 13% | 10% | 18% | 24% | 21% | 22% | 0% | 10% | 0% | 0% | 0% | 33% | 42% | 0% | 6% | 0% | 0%
CCn1c(-c2ccccn2)nc2cnccc21 [SB-736398] | 0% | 0% | 0% | 0% | 21% | 10% | 0% | 0% | 0% | 0% | 0% | 7% | 9% | 0% | 0% | 59% | 52% | 0% | 5% | 12%
Cn1ccc2ncnc(Oc3ccc(NC(=O)Nc4ccccc4)cc3)c21 | 0% | 30% | 0% | 1% | 0% | 0% | 0% | 0% | 2% | 0% | 3% | 0% | 0% | 0% | 4% | 0% | 15% | 0% | 0% | 0%
COc1cc2ncnc(Nc3ccc4nc(-c5ccccc5)[nH]c4c3)c2cc1OC.Cl [GW282450] | 0% | 12% | 0% | 20% | 0% | 0% | 1% | 0% | 0% | 0% | 0% | 0% | 9% | 14% | 48% | 0% | 0% | 38% | 0% | 21%
